Results published in PubChem BioAssay (NCI).
About 83,000 compounds went through this panel and 20% of them were active in at least one assay; those are over-represented in the sample as a whole.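 In brief: 96-well plates, 48 h treatment, single concentration, percent growth endpoint.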 Unmarked numbers belong to inactive results. The source made the active and inactive calls. The calls were made as follows: active = growth percent below 10; inactive = the rest.

Assays:
Assay in all cases: NCI-60 one-dose screen, 48 h (100 = growth as untreated, 0 = no growth, -100 = all killed)
Details in all cases: 10 µM unless noted
T-47D breast = tested on: T-47D breast
BT-549 breast = tested on: BT-549 breast
MDA-MB-435 melanoma = tested on: MDA-MB-435 melanoma
SW-620 colon = tested on: SW-620 colon
MCF7 breast = tested on: MCF7 breast
HCT-116 colon = tested on: HCT-116 colon
HCC-2998 colon = tested on: HCC-2998 colon
KM12 colon = tested on: KM12 colon

| SMILES | growth (T-47D breast) | growth (BT-549 breast) | growth (MDA-MB-435 melanoma) | growth (SW-620 colon) | growth (MCF7 breast) | growth (HCT-116 colon) | growth (HCC-2998 colon) | growth (KM12 colon) |
| --- | --- | --- | --- | --- | --- | --- | --- | --- |
| CCOC(=O)C1=C(NC)OCC1=O | 110% | 102% | 110% | 100% | 103% | 108% | 102% | 105% |
| CN1C(=O)/C(=C/c2ccc(C(=O)Nc3ncc(Cc4ccc(Cl)cc4)s3)cc2)SC1=S | 37.8% | 46.7% | -32% (active) | 28.9% | 55.5% | 24.2% | 59.3% | 21.1% |
| Cc1nc2ncnc(Cl)c2[nH]1 | 95.7% | 105% | 105% | 103% | 91.3% | 84.3% | 98.6% | 102% |
| COC(=O)/C=C1/SC(=Nc2ccc(C)cc2)N(CCc2c[nH]c3ccc(O)cc23)C1=O | 35% | 9.38% (active) | 14.9% | 44.2% | 18.6% | 16.9% | 46.7% | 43.6% |
| O=C(/C=C/c1ccc(Cl)cc1)c1cccc(Nc2nc(Nc3ccccc3)nc(Nc3ccccc3)n2)c1 | 55.6% | 118% | 102% | 98.8% | -16.9% (active) | 29.5% | 88.8% | 86% |
| c1ccc(CNc2c3ccccc3nc3ccccc23)cc1 | 37.7% | 72.8% | 42.8% | 24.5% | 12% | 8.4% (active) | 38.2% | 30.5% |
| N#Cc1cccc(-c2c(-c3ccc4ccccc4c3)oc3ccccc3c2=O)c1 | 45.1% | 34.1% | -26.8% (active) | 14.6% | 20.3% | 12.4% | 68.8% | 25.9% |
| CN1CCN(c2ccc(C(=O)Nc3cccc(C#Cc4cccc5[nH]nc(N)c45)c3)cc2C(F)(F)F)CC1 | -48.3% (active) | 71.4% | -88.8% (active) | -73.5% (active) | -71.6% (active) | -83.4% (active) | -75.1% (active) | -57% (active) |
| Cn1c(=O)c2[nH]c(N/N=C/c3ccccc3Br)nc2n(C)c1=O | 108% | 99% | 113% | 109% | 91.4% | 103% | 118% | 98.6% |
| CCCCNc1ccc(C#N)c(OCCN(CC)CC)c1 | 104% | 98.2% | 104% | 109% | 93.8% | 104% | 108% | 112% |
| C[C@]12CC[C@@H]3c4ccc(O)c([N+](=O)[O-])c4CC[C@H]3[C@@H]1CCC2=O | 115% | 78.3% | 95.4% | 100% | 112% | 105% | 94.1% | 91.1% |
| Cc1noc(C)c1C(=O)OCc1coc2ccccc2c1=O | 28% | 69.2% | 59.8% | 32.1% | 49.6% | 41.4% | 105% | 95.8% |
| OCCCC1CCN(C(Cc2ccccc2)c2ccccc2)CC1 (stereo not given) | 56.9% | 79.8% | 96.4% | 107% | 94.6% | 83.9% | 94.4% | 94.7% |
| C#CCOc1ccc2ncnc(Nc3cccc(NC(=O)C=C)c3)c2c1 | 70.6% | 46.6% | 69.1% | 90.3% | 60.5% | 74.4% | 90.8% | 83.5% |
| N#CC1=C(N)Oc2c(sc3c(Br)cccc23)C1c1ccc(F)cc1 (stereo not given) | 50% | 25.3% | -10.3% (active) | 32.2% | 12.1% | 11.9% | 23.5% | 23.1% |
